Experiment [1] can be described thus: TOX21_p53_BLA_p2_viability: Viability Assessment in the Tox21 HCT-116 p53 Agonism Beta-lactamase Assay, Phase 2 (AID 2283591).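 Also: compound exposure lasted 16 h at 37 °C; actives lower the ATP signal meaning cytotoxicity.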 A digest of the protocol:
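HCT116 p53-bla cells, 4000/well, dosed after 5 h plating (217-fold dilution of DMSO stocks) and incubated 16 h at 37C. Viability taken as cellular ATP by CellTiter-Glo luminescence after 30 min RT; signal loss marks cytotoxicity.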

The target of experiment [2] is Cellular tumor antigen p53 (Homo sapiens) (UniProt P04637). Kind of experiment: TOX21_p53_BLA_p2_ratio: Tox21 HCT-116 p53 Agonism Beta-lactamase Assay, Ratio, Phase 2 (AID 2283592). An outline of the steps:
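DMSO-normalized, positive-direction endpoint derived from the 460 nm/530 nm FRET ratio in HCT116 p53 beta-lactamase reporter cells exposed 16 h at 37C and loaded with CCF4-AM for 2 h.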

Experiment [3] can be described thus: TOX21_p53_BLA_p3_viability: Viability Assessment in the Tox21 HCT-116 p53 Agonism Beta-lactamase Assay, Phase 3 (AID 2283593).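 Also: cells exposed to compound for 16 h before reading.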 A digest of the protocol: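 HCT116 cells, 4000/well, dosed 5 h after plating by pin transfer (217-fold dilution from DMSO stock) and incubated 16 h at 37C, 5% CO2. Viability read as ATP luminescence with CellTiter-Glo after 30 min at room temperature.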

Experiment [4] concerns the target Cellular tumor antigen p53 (Homo sapiens) (UniProt P04637). Briefly: TOX21_p53_BLA_p3_ratio: Tox21 HCT-116 p53 Agonism Beta-lactamase Assay, Ratio, Phase 3 (AID 2283596). A digest of the protocol:
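Cells were seeded at 4000/well, rested 5 h at 37C, then dosed with DMSO compound solutions (217-fold dilution) for 16 h. CCF4-AM substrate was loaded for 2 h at room temperature, and the 460/530 nm emission ratio was fitted for gain of signal versus DMSO.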

Experiment [5] is described as follows: TOX21_p53_BLA_p4_viability: Viability Assessment in the Tox21 HCT-116 p53 Agonism Beta-lactamase Assay, Phase 4 (AID 2283597).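 Also: hits lower the luminescence signal meaning cytotoxicity.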 A digest of the protocol: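 In this multiplexed secondary endpoint, HCT116 cells (4000 per well, compound at 5 h, 16 h treatment) received CellTiter-Glo after the beta-lactamase read. Luminescence after 30 min RT reflects ATP, and falling signal marks cytotoxicity.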

A short description of experiment [6]: TOX21_p53_BLA_p5_viability: Viability Assessment in the Tox21 HCT-116 p53 Agonism Beta-lactamase Assay, Phase 5 (AID 2283600). A digest of the protocol:
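Here cell health was gauged by ATP levels in wells holding 4000 cells, each treated 16 h with DMSO-delivered compounds at 217-fold dilution; reduced luminescence marked toxicity.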

Experiment [7] concerns the target Cellular tumor antigen p53 (Homo sapiens) (UniProt P04637). Kind of experiment: TOX21_p53_BLA_p4_ratio: Tox21 HCT-116 p53 Agonism Beta-lactamase Assay, Ratio, Phase 4 (AID 2283601). An outline of the steps:
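HCT-116 p53 beta-lactamase reporter cells (4000/well) preincubated 5 h, then compound (217-fold dilution of DMSO stock) for 16 h at 37C. CCF4-AM substrate added 2 h at room temperature; 460/530 nm emission ratio fitted upward versus DMSO.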

A short description of experiment [8]: CCTE_Harrill_HTTr_Viability_MCF7: CCTE's 6-hour Cell Viability Assessment for the High-Throughput Transcriptomics (HTTr) Platform, in MCF-7 cells cultured in DMEM + 10% fetal bovine serum, Harrill Lab (AID 2284010; active = hit-call score of the fitted dose curve at least 0.9, where 1 is the maximum; inactive = score below 0.9). An outline of the steps: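 Propidium iodide exclusion, imaged by high-content analysis, gauged viability after a six-hour exposure across eight concentrations. Cells were MCF-7 grown in DMEM with 10% fetal bovine serum; fits run in both directions against DMSO.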

Experiment [9] is described as follows: CCTE_Harrill_HTTr_Apoptosis_MCF7: CCTE's 6-hour Apoptosis Assessment for the High-Throughput Transcriptomics (HTTr) Platform, in MCF-7 cells cultured in DMEM + 10% fetal bovine serum, Harrill Lab (AID 2284011; active = hit-call score of the fitted dose curve at least 0.9, where 1 is the maximum; inactive = score below 0.9). An outline of the steps:
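Apoptosis in MCF-7 cells grown in DMEM with 10% fetal bovine serum was scored after a six hour exposure by high content imaging of caspase-3/7 activation (CellEvent Caspase 3/7 Green), with DMSO serving as negative control and baseline.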

The nature of experiment [10]: CCTE_Harrill_HTTr_CellCount_MCF7: CCTE's Cell Proliferation Assessment for the High-Throughput Transcriptomics (HTTr) Platform, Harrill Lab (AID 2284012).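 Also: cells exposed to compound for six hours; intended direction is loss of nuclei count meaning fewer cells.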 A digest of the protocol:
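Cell count from high-content imaging of Hoechst-labeled nuclei serves as viability/growth readout. Chemicals were applied to MCF-7 cells in eight concentrations for six hours, with fitting in both directions relative to DMSO.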

Experiment [11] has as its system Brachyury (BRA) Protein Expression, Deisenroth Lab, TBXT (gene 6862). Briefly: CCTE_Deisenroth_DEVTOX-GLR_legacy_Bra: (Legacy) CCTE's DevTox GLR-Endo Assay Evaluation of Brachyury (BRA) Protein Expression, Deisenroth Lab (AID 2284329; active = hit-call score of the fitted dose curve at least 0.9, where 1 is the maximum; inactive = score below 0.9). An outline of the steps: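 Readout: percent Bra+ cells by high-content fluorescence imaging, Bra+ meaning mean intensity 5x BMAD over pluripotent control median. RUES2-GLR cells dosed twice over 48 h differentiation; DMSO-control median subtracted before concentration-response fitting.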

The nature of experiment [12]: CCTE_Deisenroth_DEVTOX-GLR_legacy_CellCount: (Legacy) Viability Assessment in CCTE's DevTox GLR-Endo Assay, Deisenroth Lab (AID 2284331; active = hit-call score of the fitted dose curve at least 0.9, where 1 is the maximum; inactive = score below 0.9). The conditions noted are these: actives raise or lower the signal. A digest of the protocol:
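Seed RUES2-GLR 24 h; differentiate 48 h, dosing at 0 and 24 h; fix, stain nuclei; image 5 fields/well; count nuclei. Conc. 1 nM - 200 uM, single technical replicate, n=4 experiments; bidirectional fit vs 0.2% DMSO.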

Experiment [13] deals with SRY-box transcription factor 17 (SOX17) Protein Expression, Deisenroth Lab, SOX17 (gene 64321). Briefly: CCTE_Deisenroth_DEVTOX-GLR_legacy_Sox17: (Legacy) CCTE's DevTox GLR-Endo Assay Evaluation of SRY-box transcription factor 17 (SOX17) Protein Expression, Deisenroth Lab (AID 2284341; active = hit-call score of the fitted dose curve at least 0.9, where 1 is the maximum; inactive = score below 0.9). The conditions noted are these: actives raise or lower the signal. An outline of the steps: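 Using the RUES2-GLR line, compounds are tested as 10-point series during 48-h defined-media differentiation. Sox17 reporter fluorescence per cell determines positivity; endpoint is percentage positive, analysed bidirectionally versus DMSO baseline.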

The subject of experiment [14] is SRY-box transcription factor 2 (SOX2) Protein Expression, Deisenroth Lab, SOX2 (gene 6657). Kind of experiment: CCTE_Deisenroth_DEVTOX-GLR_legacy_Sox2: (Legacy) CCTE's DevTox GLR-Endo Assay Evaluation of SRY-box transcription factor 2 (SOX2) Protein Expression, Deisenroth Lab (AID 2284346; active = hit-call score of the fitted dose curve at least 0.9, where 1 is the maximum; inactive = score below 0.9). A digest of the protocol: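 Read-out: fraction of Sox2+ cells by high-content fluorescence imaging of fixed RUES2-GLR cells after 48 h differentiation with two 24 h-spaced exposures. Positivity cutoff 5x BMAD above endoderm control median; 0.2% DMSO median subtracted.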

Experiment [15] concerns SRY-box transcription factor 17 (SOX17) Protein Expression, Deisenroth Lab, SOX17 (gene 64321). Briefly: CCTE_Deisenroth_DEVTOX-GLR_Endo_SOX17: CCTE's DevTox GLR-Endo Assay Evaluation of SRY-box transcription factor 17 (SOX17) Protein Expression, Deisenroth Lab (AID 2284413; active = hit-call score of the fitted dose curve at least 0.9, where 1 is the maximum; inactive = score below 0.9). A digest of the protocol: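 Human RUES2-GLR cells carrying an inducible fluorescent reporter are differentiated in defined media for 48 h and dosed twice, 24 h apart. After fixation and nuclear staining, imaging yields SOX17+ cell percentage relative to 0.2% DMSO-treated differentiated cells.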

Experiment [16] relates to Brachyury (BRA) Protein Expression, TBXT (gene 6862). Briefly: CCTE_Deisenroth_DEVTOX-GLR_Endo_BRA: CCTE's DevTox GLR-Endo Assay Evaluation of Brachyury (BRA) Protein Expression, Deisenroth Lab (AID 2284417; active = hit-call score of the fitted dose curve at least 0.9, where 1 is the maximum; inactive = score below 0.9). A digest of the protocol:
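Percent BRA+ (mesoderm) RUES2-GLR cells after 48 h differentiation with two exposures, 1 nM - 200 uM; 0.2% DMSO control subtracted.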

Experiment [17] is described as follows: CCTE_Deisenroth_DEVTOX-GLR_Endo_CellCount: Viability Assessment in CCTE's DevTox GLR-Endo Assay, Deisenroth Lab (AID 2284420; active = hit-call score of the fitted dose curve at least 0.9, where 1 is the maximum; inactive = score below 0.9). A digest of the protocol: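 Measured 48 h after dosing: fluorescent nuclei counted by imaging in human RUES2-GLR cells under defined differentiation media, tested at 1 nM - 200 uM. Values are percent cell-count change relative to 0.2% DMSO.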

Experiment [18] has as its system SRY-box transcription factor 17 (SOX17) Protein Expression, Deisenroth Lab, SOX17 (gene 64321). Briefly: CCTE_Deisenroth_DEVTOX-GLR_Pluri_SOX17: CCTE's DevTox GLR-Pluri Assay Evaluation of SRY-box transcription factor 17 (SOX17) Protein Expression, Deisenroth Lab (AID 2284427). An outline of the steps: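 Using an inducible fluorescent SOX17 reporter in human pluripotent RUES2-GLR cells, compounds (1 nM - 200 uM) were given twice over 48 h differentiation. Percent SOX17+ cells minus DMSO control came from high-content image analysis.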

Experiment [19] concerns SRY-box transcription factor 2 (SOX2) Protein Expression, Deisenroth Lab, SOX2 (gene 6657). Kind of experiment: CCTE_Deisenroth_DEVTOX-GLR_Pluri_SOX2: CCTE's DevTox GLR-Pluri Assay Evaluation of SRY-box transcription factor 2 (SOX2) Protein Expression, Deisenroth Lab (AID 2284428; active = hit-call score of the fitted dose curve at least 0.9, where 1 is the maximum; inactive = score below 0.9). A digest of the protocol: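 Percent SOX2+ RUES2-GLR cells, determined by fluorescence microscopy after 48 h and two 24-h-interval chemical exposures spanning 1 nM–200 uM, served as the endpoint. Values are expressed relative to 0.2% DMSO; total cell counts assessed viability.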

For experiment [20], the system named is Brachyury (BRA) Protein Expression, Deisenroth Lab, TBXT (gene 6862). Kind of experiment: CCTE_Deisenroth_DEVTOX-GLR_Pluri_BRA: CCTE's DevTox GLR-Pluri Assay Evaluation of Brachyury (BRA) Protein Expression, Deisenroth Lab (AID 2284429). An outline of the steps: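 RUES2-GLR reporter line; 48 h mesoderm differentiation; two exposures, 24 h apart; 1 nM - 200 uM, 10 points; nuclear stain, high-content imaging, 5 fields/well; endpoint = %BRA+ cells of total count minus 0.2% DMSO; n=4.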

Experiment [21] can be described thus: CCTE_Deisenroth_DEVTOX-GLR_Pluri_CellCount: Viability Assessment in CCTE's DevTox GLR-Pluri Assay Evaluation of Total Cell Counts, Deisenroth Lab (AID 2284430; active = hit-call score of the fitted dose curve at least 0.9, where 1 is the maximum; inactive = score below 0.9). An outline of the steps: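 Cytotoxicity readout: fluorescent nuclei counts by high-content imaging, expressed as percent change relative to 0.2% DMSO. Human RUES2-GLR pluripotent line differentiated 48 h, dosed twice at 24-h intervals across 1 nM - 200 uM (10 points).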

Structures are written as SMILES. Results filed as inconclusive are left out. Activity calls are given as the source filed them. The calls were made as follows, unless noted: active = hit-call score of the fitted dose curve at least 0.9, where 1 is the maximum; inconclusive = response in the unintended direction; inactive = score below 0.9.

Sequence of Cellular tumor antigen p53 (Homo sapiens) (P04637 whole entry, looked up): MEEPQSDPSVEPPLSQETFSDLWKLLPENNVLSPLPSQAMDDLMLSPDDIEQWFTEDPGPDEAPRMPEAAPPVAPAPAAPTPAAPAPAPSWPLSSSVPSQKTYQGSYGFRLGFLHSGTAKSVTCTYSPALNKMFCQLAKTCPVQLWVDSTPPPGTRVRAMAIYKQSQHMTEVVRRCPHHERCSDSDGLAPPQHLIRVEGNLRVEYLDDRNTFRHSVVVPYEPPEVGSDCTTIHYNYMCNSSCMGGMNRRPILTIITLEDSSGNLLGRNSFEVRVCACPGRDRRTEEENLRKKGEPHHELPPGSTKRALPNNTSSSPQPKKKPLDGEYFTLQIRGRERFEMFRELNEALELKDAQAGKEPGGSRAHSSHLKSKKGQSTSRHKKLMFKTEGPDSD

For `CCCCN(CCCC)CC(O)c1cc(Cl)cc2c1-c1ccc(Cl)cc1/C2=C/c1ccc(Cl)cc1` (stereo not given), the compound was classed as inactive in experiment [1], in [2], in experiment [3], in experiment [4], in [5] and in experiment [6]. For the same compound, the outcome in experiment [7] was inactive.
Turning to `N#CCC(=O)O`, the compound was classed as inactive in [1], in [2], in experiment [3], in experiment [4], in experiment [5] and in experiment [6]. The result in [8], in [9] and in experiment [10] was inactive.
Consider `OCC(CBr)(CBr)CBr`, for which the outcome in [1], in experiment [2], in experiment [3], in [4], in [5] and in experiment [7] was inactive.
As for `O=C(c1ccc(F)cc1)C1CCN(CCn2c(=O)[nH]c3ccccc3c2=O)CC1`, the compound was classed as inactive in experiment [1], in [2], in experiment [3], in [4], in experiment [5] and in experiment [6]. The result in [7], in experiment [11] and in experiment [21] was inactive. Besides, the AC50 in experiment [12] was 58.8 µM (active); in [13], 39.9 µM (active); in experiment [14], 9.92 µM (active); in [15], 37.9 µM (active); in experiment [16] it was 70 µM (active); in experiment [17], 58.4 µM (active). For the same compound, the AC50 in experiment [18] is 100 µM (active); in experiment [19] it was 19.8 µM (active); in experiment [20] it was 127 µM (active).

Broadly, the AC50 is the concentration giving half of the maximal activity seen.

The values above are taken from PubChem BioAssay (EPA / NIEHS).
